40 compounds from PubChem BioAssay (NCI) can be followed below.

The panel holds about 79,000 compounds, 15% with a hit somewhere; the sample as a whole holds those more often. Unmarked numbers belong to inactive results. The source made the active and inactive calls. Rule as the data show it: active = growth inhibition above about 70%; inactive = the rest.

The first assay can be described thus: NCI Yeast Anticancer Drug Screen. Data for the bub3 strain (AID 167). Particulars: S. cerevisiae bub3 mutant strain, at 50.0 µM (retest, dose inferred, filed as 5.0), active compounds read high. An outline of the steps:
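Steps: expose the mutant yeast strain to compound; grow alongside vehicle-treated cultures; measure growth; express inhibition against the vehicle cultures.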
As to `O=[n+]1c2c(n([O-])c3ccc4ccccc4c31)-c1cccc3cccc-2c13`, the growth inhibition was -9%.

Turning to `COc1ccc(C(=O)Cc2ccc(Cl)cc2)cc1OC`, the growth inhibition was -1%.

On to `CCN(CC)CCC(=O)c1ccc(Oc2ccc(C)cc2)cc1`, for which the growth inhibition is 89% (active).

Regarding `BrC(Br)=C1C(=C(Br)Br)C(Br)C1Br` (stereo not given), the growth inhibition was 66%.

Take `O=C(O)C(Cc1cc(I)c(O)c(I)c1)c1ccccc1` (stereo not given): the growth inhibition is 29%.

For the compound `CC1(C)OC2C(COC(c3ccccc3)(c3ccccc3)c3ccccc3)OC(n3ccc(=O)[nH]c3=O)C2O1` (stereo not given), the growth inhibition is 94% (active).

For the compound `Clc1ccc(C2=CCN3CC=C(c4ccc(Cl)cc4)C23)cc1`, the growth inhibition was 41%.

For `Nc1ccc([N+](=O)[O-])cc1Nc1c2ccccc2nc2ccccc12`, the growth inhibition is 17%.

For the compound `COc1c2c3c(ccnc3c3ccccc13)C(=O)N2C`, the growth inhibition was 72% (active).

Regarding `O=C1/C(=C/c2ccc([N+](=O)[O-])cc2)CNC/C1=C\c1ccc([N+](=O)[O-])cc1`, the growth inhibition is 99% (active).

With `Clc1ccc(-c2nnn3ccccc23)cc1`, the growth inhibition is 5%.

For `O=Cc1ccc([N+](=O)[O-])o1`, the growth inhibition is 57%.

Regarding `CN(C)Cc1cc(C(C)(C)C)cc(C2CCCCC2)c1O`, the growth inhibition is 40%.

Take `COc1ccc2c(c1)CN([C@@H](C)[C@H]1CC[C@H]3[C@@H]4CC[C@H]5C[C@@H](O)CC[C@]5(C)[C@H]4CC[C@]13C)CO2`: the growth inhibition was 99% (active).

With `FC(F)(F)c1ccc(NC(=S)SCc2ccc3c(c2)OCO3)cc1`, the growth inhibition was -6%.

As for `Nc1cc(F)c2c(c1F)C(=O)c1cc(F)ccc1-2`, the growth inhibition was 72% (active).

As for `CC12CCCCC1CCC(Br)C2=O` (stereo not given), the growth inhibition was -34%.

Turning to `CC(C)c1cc(O)c(C(C)(C)C)cc1Cl`, the growth inhibition is 30%.

As to `CCCOC(=O)CCCC(=O)N(CC)CC`, the growth inhibition is -3%.

Turning to `CCOC(=O)c1cc(Cc2ccccc2)c(=O)n(C)c1-c1ccccc1`, the growth inhibition is 84% (active).

For `COS(=O)c1cc(Cl)cc(Cl)c1OC(=O)CSSCC(=O)Oc1c(Cl)cc(Cl)cc1S(=O)OC` (stereo not given), the growth inhibition was 98% (active).

For `ICCCCSc1cc(-c2ccccc2)[o+]c2ccccc12`, the growth inhibition was 85% (active).

On to `Nc1cc(Cl)c2c(c1)Cc1ccccc1-2`, for which the growth inhibition was 94% (active).

As to `Cc1ccc(S(=O)(=O)NCCSSCCNS(=O)(=O)c2ccc(C)cc2)cc1`, the growth inhibition is 95% (active).

Consider `OC(Cc1cccnc1)(c1ccccc1)c1ccc(Cl)cc1` (stereo not given), for which the growth inhibition is 77% (active).

As for `Cc1ccc(C2=CC(=O)/C(=C\C(=O)c3ccc(Cl)cc3)O2)cc1`, the growth inhibition is 22%.

In the case of `O=C(Nc1ncnc2c1ncn2C1CC(O)C(CO)O1)c1ccccc1` (stereo not given), the growth inhibition was -1%.

As to `O=C1CSC(=S)N1c1ccc(F)cc1F`, the growth inhibition is 84% (active).

For `CCCOC(=O)C(Br)C(Br)C(=O)OCCC` (stereo not given), the growth inhibition is 100% (active).

For the compound `c1ccc2nc3[nH]c4ccccc4c3cc2c1`, the growth inhibition was 46%.

Consider `O=S(=O)(c1ccc(NC(=S)NCc2ccncc2)cc1)N1CCCCC1`, for which the growth inhibition was -18%.

For `Nc1ccccc1Sc1ccccc1`, the growth inhibition is 73% (active).

With `CCC(Cl)COP(=O)(OCC(Cl)CC)OC(c1ccc(Cl)c(Cl)c1)P(=O)(OCC(Cl)CC)OCC(Cl)CC` (stereo not given), the growth inhibition is 9%.

Take `O=C(O)/C=C\c1cc2ccccc2c2ccccc12`: the growth inhibition was 99% (active).

Take `COC(=O)C1C2CC3c4[nH]c5cc(OC)c(Br)cc5c4CCN3CC2CC(OC(=O)c2cc(OC)c(OC)c(OC)c2)C1OC` (stereo not given): the growth inhibition is 87% (active).

Regarding `Cc1c2ccnc(-c3ccc(F)cc3)c2cc2c1[nH]c1ccccc12`, the growth inhibition is 1%.

`COc1cc2cc[n+]3c4ccc([N+](=O)[O-])cc4ccc3c2cc1OC`: the growth inhibition was 81% (active).

Regarding `CCCCCCCCC1N(C)CCCN1C`, the growth inhibition was 98% (active).

Take `CC1(C)OC2C(COC(c3ccccc3)(c3ccccc3)c3ccccc3)OC(n3cnc4c(=O)[nH]cnc43)C2O1` (stereo not given): the growth inhibition was 98% (active).

On to `COc1cccc2c1C(=O)c1c(O)c3c(c(O)c1C2=O)C[C@@](O)(C(=O)CO)C[C@@H]3OC1CC(N(C)C)C(O)C(C)O1` (stereo not given in full), for which the growth inhibition was 97% (active).

Still in this assay, the particulars now being: S. cerevisiae bub3 mutant strain, at 50.0 µM, active compounds read high.
Turning to `O=[n+]1c2c(n([O-])c3ccc4ccccc4c31)-c1cccc3cccc-2c13`, the growth inhibition was 19.7%.

Regarding `COc1ccc(C(=O)Cc2ccc(Cl)cc2)cc1OC`, the growth inhibition is 3.55%.

Consider `CCN(CC)CCC(=O)c1ccc(Oc2ccc(C)cc2)cc1`, for which the growth inhibition is 67%.

In the case of `BrC(Br)=C1C(=C(Br)Br)C(Br)C1Br` (stereo not given), the growth inhibition was 73% (active).

Take `O=C(O)C(Cc1cc(I)c(O)c(I)c1)c1ccccc1` (stereo not given): the growth inhibition is 21.9%.

Consider `CC1(C)OC2C(COC(c3ccccc3)(c3ccccc3)c3ccccc3)OC(n3ccc(=O)[nH]c3=O)C2O1` (stereo not given), for which the growth inhibition was 72.6% (active).

As to `Clc1ccc(C2=CCN3CC=C(c4ccc(Cl)cc4)C23)cc1`, the growth inhibition is 99.8% (active).

For `Nc1ccc([N+](=O)[O-])cc1Nc1c2ccccc2nc2ccccc12`, the growth inhibition is -43.4%.

Take `COc1c2c3c(ccnc3c3ccccc13)C(=O)N2C`: the growth inhibition was 75.6% (active).

For the compound `O=C1/C(=C/c2ccc([N+](=O)[O-])cc2)CNC/C1=C\c1ccc([N+](=O)[O-])cc1`, the growth inhibition was 83.8% (active).

Turning to `Clc1ccc(-c2nnn3ccccc23)cc1`, the growth inhibition is 91.7% (active).

For the compound `O=Cc1ccc([N+](=O)[O-])o1`, the growth inhibition was 99.8% (active).

`CN(C)Cc1cc(C(C)(C)C)cc(C2CCCCC2)c1O`: the growth inhibition was 71.8% (active).

Take `COc1ccc2c(c1)CN([C@@H](C)[C@H]1CC[C@H]3[C@@H]4CC[C@H]5C[C@@H](O)CC[C@]5(C)[C@H]4CC[C@]13C)CO2`: the growth inhibition is 98.7% (active).

For the compound `FC(F)(F)c1ccc(NC(=S)SCc2ccc3c(c2)OCO3)cc1`, the growth inhibition is 87% (active).

Turning to `Nc1cc(F)c2c(c1F)C(=O)c1cc(F)ccc1-2`, the growth inhibition was 17.8%.

As to `CC12CCCCC1CCC(Br)C2=O` (stereo not given), the growth inhibition was 13.1%.

For `CC(C)c1cc(O)c(C(C)(C)C)cc1Cl`, the growth inhibition was 76.6% (active).

As for `CCCOC(=O)CCCC(=O)N(CC)CC`, the growth inhibition was -0.6%.

In the case of `CCOC(=O)c1cc(Cc2ccccc2)c(=O)n(C)c1-c1ccccc1`, the growth inhibition was 85.3% (active).

Turning to `COS(=O)c1cc(Cl)cc(Cl)c1OC(=O)CSSCC(=O)Oc1c(Cl)cc(Cl)cc1S(=O)OC` (stereo not given), the growth inhibition is 98.9% (active).

`ICCCCSc1cc(-c2ccccc2)[o+]c2ccccc12`: the growth inhibition was 75.4% (active).

With `Nc1cc(Cl)c2c(c1)Cc1ccccc1-2`, the growth inhibition is 70.8% (active).

Take `Cc1ccc(S(=O)(=O)NCCSSCCNS(=O)(=O)c2ccc(C)cc2)cc1`: the growth inhibition was 94.3% (active).

Take `OC(Cc1cccnc1)(c1ccccc1)c1ccc(Cl)cc1` (stereo not given): the growth inhibition was 97.2% (active).

For `Cc1ccc(C2=CC(=O)/C(=C\C(=O)c3ccc(Cl)cc3)O2)cc1`, the growth inhibition was 49.5%.

As to `O=C(Nc1ncnc2c1ncn2C1CC(O)C(CO)O1)c1ccccc1` (stereo not given), the growth inhibition was 54.1%.

`O=C1CSC(=S)N1c1ccc(F)cc1F`: the growth inhibition is 83.8% (active).

As to `CCCOC(=O)C(Br)C(Br)C(=O)OCCC` (stereo not given), the growth inhibition was 91.8% (active).

On to `c1ccc2nc3[nH]c4ccccc4c3cc2c1`, for which the growth inhibition is 50.6%.

With `O=S(=O)(c1ccc(NC(=S)NCc2ccncc2)cc1)N1CCCCC1`, the growth inhibition is 9.35%.

For the compound `Nc1ccccc1Sc1ccccc1`, the growth inhibition was 64.5%.

As to `CCC(Cl)COP(=O)(OCC(Cl)CC)OC(c1ccc(Cl)c(Cl)c1)P(=O)(OCC(Cl)CC)OCC(Cl)CC` (stereo not given), the growth inhibition is 55.6%.

Consider `O=C(O)/C=C\c1cc2ccccc2c2ccccc12`, for which the growth inhibition was 98.5% (active).

As to `COC(=O)C1C2CC3c4[nH]c5cc(OC)c(Br)cc5c4CCN3CC2CC(OC(=O)c2cc(OC)c(OC)c(OC)c2)C1OC` (stereo not given), the growth inhibition is 86.2% (active).

With `Cc1c2ccnc(-c3ccc(F)cc3)c2cc2c1[nH]c1ccccc12`, the growth inhibition is -17.1%.

Regarding `COc1cc2cc[n+]3c4ccc([N+](=O)[O-])cc4ccc3c2cc1OC`, the growth inhibition was 57.7%.

Consider `CCCCCCCCC1N(C)CCCN1C`, for which the growth inhibition is 99% (active).

As for `CC1(C)OC2C(COC(c3ccccc3)(c3ccccc3)c3ccccc3)OC(n3cnc4c(=O)[nH]cnc43)C2O1` (stereo not given), the growth inhibition is 49.9%.

Regarding `COc1cccc2c1C(=O)c1c(O)c3c(c(O)c1C2=O)C[C@@](O)(C(=O)CO)C[C@@H]3OC1CC(N(C)C)C(O)C(C)O1` (stereo not given in full), the growth inhibition is 89.3% (active).
